The source of these data is the supplement of paper PMC12024529.

The test system of the test is HEK293 WT BDD-FVIII-Gluc. The test can be described thus: secreted FVIII-Gluc luciferase Z-score vs DMSO control; higher = more FVIII-Gluc secretion. To be noted: 5 µM. The method, then:
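Natural plant-compound library (480 compounds, ST catalogue IDs) screened on HEK293 cells stably expressing WT BDD-FVIII-Gaussia luciferase fusion at 5 µM. Secreted Gluc activity in the medium is given as a Z-score relative to DMSO controls.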
For `O=c1cc(CO)occ1O`, the “secreted FVIII-Gluc luciferase Z-score” value was determined as 0.0386.
Next, `O=C1c2ccccc2C(=O)c2c(O)c(O)cc(O)c21`: -0.332.
`O=C1c2c(O)cc(O)cc2OC(c2ccc(O)c(O)c2)C1O` (stereo not drawn): the “secreted FVIII-Gluc luciferase Z-score” value is -0.135.
With `CC(C)=CCC/C(C)=C\COc1c2ccoc2cc2oc(=O)ccc12`, the “secreted FVIII-Gluc luciferase Z-score” value is -0.466.
Regarding `COc1c2ccoc2nc2c(OC)c(OCC(O)C(C)(C)O)ccc12` (stereo not drawn), the “secreted FVIII-Gluc luciferase Z-score” value stood at 0.695.
To `C=C1CCC2C(C)(CO)C(O)CCC2(C)C1C/C=C1\C(=O)OCC1O` (stereo not drawn) belongs -1.01.
To `C/C=C(\C)C(=O)OC1CC2(C)OC2C(OC(C)=O)C2(C)CCC(O)(C(C)C)C12` (stereo not drawn) belongs -0.754.
`C=CC(C)(O)CCC=C(C)C` (stereo not drawn): the “secreted FVIII-Gluc luciferase Z-score” value is -0.395.
To `Nc1ncnc2c1ncn2[C@@H]1O[C@H](CO)[C@@H](O)[C@H]1O` belongs 0.566.
Next, `O=C(O)C(=O)Cc1ccccc1`: 0.46; `C/C(=C\COc1cc(=O)[nH]c2ccccc12)CCC(O)C(C)(C)O` (stereo not drawn): -0.128; `COC(=O)[C@H]1[C@H]2C[C@H]3c4[nH]c5ccccc5c4CCN3C[C@@H]2CC[C@@H]1O`: -1.15.
Next, `COc1cc2cc3c4c(cc(OC)c(OC)c4c2cc1OC)CCN3C`: 0.0768; `NCC1OC(OC2C(CO)OC(OC3C(O)C(N)CC(N)C3OC3OC(CO)C(O)CC3N)C2O)C(N)C(O)C1OC1OC(CO)C(O)C(O)C1O` (stereo not drawn): 1.54; `COc1ccc2c3c1O[C@H]1C[C@@H](O)C=C[C@@]31CCN(C)C2`: 0.615.
Regarding `C=C[C@@]1(C)C=C2CC[C@@H]3[C@](C)(CCC[C@@]3(C)C(=O)O)[C@H]2CC1`, the “secreted FVIII-Gluc luciferase Z-score” value was -0.481.
For `CC(=O)c1c(O)c(C)c(O)c2c1OC1=CC(=O)C(C(C)=O)C(=O)[C@@]12C` (stereo partly drawn), the “secreted FVIII-Gluc luciferase Z-score” value was -5.07.
Turning to `CCC(=O)OCC(=O)[C@@]1(OC(=O)CC)[C@@H](C)C[C@H]2[C@@H]3CCC4=CC(=O)C=C[C@]4(C)[C@@]3(F)[C@@H](O)C[C@@]21C`, the “secreted FVIII-Gluc luciferase Z-score” value came to 3.76.
